This note sets out measurements from PubChem BioAssay.

Several values for one entry are separate records, joined by “and”; a condition that tells them apart may be missing. Identical values can stand only once. Some compounds were tested as several samples or in several runs, with calls that do not always agree. Activity calls are given as the source filed them.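 Rule for the calls: active = inhibition at or above 50% relative to wild type and mutant plate controls; inactive = inhibition below 50%.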

The nature of the assay: loss of swimming-algae plug formation – whole organism, Chlamydomonas reinhardtii, WT vs cilia-less mutant, absorbance, 96-well, primary screen (AID 463189).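 Note: 0% = wild type cc124 cells in DMSO and 100% = ciliumless bld1 mutant cells.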 The conditions noted are these: Chlamydomonas reinhardtii gravitaxis, OD600 absorbance, 2 days; at 10 µM; stronger effect = higher value.
As for `O=C(NCC1CCCCN1)c1cc(OCC(F)(F)F)ccc1OCC(F)(F)F` (stereo not given), the inhibition is -10.1% (inactive) and -10.2% (inactive).

In the case of `CN1CC(=O)Nc2ccc(F)cc2C1=O`, the inhibition was -6.78% (inactive).

Regarding `CN1CCN(C2=Nc3cc(Cl)ccc3Nc3ccccc32)CC1`, the inhibition is -2.62% (inactive) and 13.2% (inactive).

Regarding `COc1cc(C)nc(Oc2ccc(=O)[nH]n2)n1`, the inhibition was 34.1% (inactive).

As for `CCN(CC)CCNC(=O)c1ccc(N)cc1`, the inhibition is 3.94% (inactive) and 1.02% (inactive).

On to `C1CNCCNCCCNCCNC1`, for which the inhibition was -15.9% (inactive).

Turning to `COc1cc2nc(N3CCN(C(=O)C4CCCO4)CC3)nc(N)c2cc1OC` (stereo not given), the inhibition is 3.5% (inactive) and -0.975% (inactive).

Regarding `O=C(CCCN1CCC(O)(c2ccc(Cl)cc2)CC1)c1ccc(F)cc1`, the inhibition was -2.31% (inactive) and 3.84% (inactive).

For `CCCOc1cccc(CN2CCCCC2c2cccnc2)c1` (stereo not given), the inhibition is -12.9% (inactive).

For `COc1ccc(-c2coc3cc(O)cc(O)c3c2=O)cc1`, the inhibition is -12.4% (inactive).

Take `CN(C)CCCN1c2ccccc2CCc2ccccc21`: the inhibition was -3.09% (inactive) and 37.3% (inactive).

As to `Cc1cccc(OCC(=O)NCC(=O)n2nc(C)cc2C)c1`, the inhibition was 16.2% (inactive).

In the case of `COCCN(Cc1ccccc1)P(=O)(O)c1ccccc1OCC(=O)O`, the inhibition is 19.2% (inactive).

In the case of `Oc1oc(-c2ccccc2)nc1C=NCc1ccncc1`, the inhibition was -10.3% (inactive).

For the compound `CCC1=Nc2ccccc2NC2=C1C(=O)CCC2`, the inhibition is 23.6% (inactive).

Turning to `CC[C@]1(O)C[C@@H]2CN(CCc3c([nH]c4ccccc34)[C@@](C(=O)OC)(c3cc4c(cc3OC)N(C)[C@H]3[C@@](O)(C(=O)OC)[C@H](OC(C)=O)[C@]5(CC)C=CCN6CC[C@]43[C@@H]65)C2)C1`, the inhibition is -7.31% (inactive).

`NC(N)=Nc1nc(CSCC/C(N)=N/S(N)(=O)=O)cs1`: the inhibition is 2.23% (inactive) and -8.71% (inactive).

With `CC(=O)O[C@@]12CO[C@@H]1C[C@H](O)[C@@]1(C)C(=O)[C@H](O)C3=C(C)[C@@H](OC(=O)[C@H](O)[C@@H](NC(=O)OC(C)(C)C)c4ccccc4)C[C@](O)([C@@H](OC(=O)c4ccccc4)[C@H]21)C3(C)C`, the inhibition was 22.5% (inactive).

On to `CC(=O)Oc1oc(-c2ccccc2)nc1/C=N/c1ccccn1`, for which the inhibition was -3.91% (inactive).

For `COc1ccc(OC)c(N=C(C)C2=C(O)COC2=O)c1`, the inhibition was -11.6% (inactive).

Regarding `CC[C@H]1CN2CCc3cc(OC)c(OC)cc3[C@@H]2C[C@@H]1C[C@H]1NCCc2cc(OC)c(OC)cc21`, the inhibition was 69.7% (active) and 130% (active).

In the case of `COc1ccc(OCC(=O)OCCN(C)C)cc1`, the inhibition was 6.76% (inactive).

For `COc1cccc(C(=O)OCCN(C)C(C)(C)C)c1`, the inhibition was 31.9% (inactive).

For the compound `Cc1nnc(NS(=O)(=O)c2ccc(N)cc2)s1`, the inhibition was -0.666% (inactive).

With `COc1ccc([C@@H]2Sc3ccccc3N(CCN(C)C)C(=O)[C@@H]2OC(C)=O)cc1`, the inhibition is 4.06% (inactive) and -15.6% (inactive).

With `O=C(CCN1CCCC1Cc1ccccc1)c1ccc2c(c1)OCCO2` (stereo not given), the inhibition was 7.98% (inactive).

Consider `Fc1ccc(C(c2ccc(F)cc2)N2CCN(C/C=C/c3ccccc3)CC2)cc1`, for which the inhibition is -8.15% (inactive) and 80.3% (active).

Turning to `COc1ccc[nH]c1=O`, the inhibition was 14.4% (inactive).

Regarding `CCC(=O)Oc1oc(-c2ccccc2)nc1C=Nc1ccccc1OC`, the inhibition is 10.5% (inactive).

As to `O=C(O)c1ccc(COCC(F)(F)C(F)F)o1`, the inhibition is 25% (inactive).

Turning to `Cc1nc2sc(C)c(C)c2c(=O)o1`, the inhibition was 6.15% (inactive).

Take `CC1(C)S[C@@H]2[C@H](NC(=O)[C@H](N)c3ccccc3)C(=O)N2[C@H]1C(=O)O`: the inhibition was -0.692% (inactive).

Turning to `O=P(Cc1nnco1)(c1ccccc1)c1ccccc1`, the inhibition was -3.84% (inactive).

For the compound `Nc1nc2c(ncn2COCCO)c(=O)[nH]1`, the inhibition was -9.79% (inactive) and -10% (inactive).

For `c1ccc2c(c1)nc(CN1CCOCC1)n1c3ccccc3nc21`, the inhibition is -4.79% (inactive).

Consider `CCC(NC(=O)Nc1nnc(C(F)(F)F)s1)(C(F)(F)F)C(F)(F)F`, for which the inhibition is 9.74% (inactive).

On to `CCOC(=O)C(Oc1ccc(=O)[nH]n1)C(C)=O` (stereo not given), for which the inhibition was -3.15% (inactive).

As to `CC1=NS(=O)(=O)c2cc(Cl)ccc2N1`, the inhibition was -5.98% (inactive) and 10.3% (inactive).

In the case of `CCCCOc1ccccc1P(=O)(O)CP(=O)(c1ccccc1)c1ccccc1`, the inhibition was 2.4% (inactive).

In the case of `COc1cccc(C(=O)NCC(=O)n2nc(C)cc2C)c1`, the inhibition is 36% (inactive).

By inhibition is commonly meant the change of the read-out against control, counted positive when it falls.
